# Data reported in PubChem BioAssay (EPA / NIEHS).
# Active and inactive are the calls of the source. How the source made its calls: active means hit-call score of the fitted dose curve at least 0.9, where 1 is the maximum; inactive means score below 0.9.
# Biological target: Aryl hydrocarbon receptor (Homo sapiens) (UniProt P35869)
# Test: ATG_Ahr_CIS: Attagene CIS-FACTORIAL HepG2 Assay for human Aryl Hydrocarbon Receptor (Ahr) (AID 2282930)
# Details: HepG2 AhR cis-factorial reporter transcription; actives raise or lower the signal
# Procedure: ATG_CIS is a cell-based, multiplexed-readout assay that uses HepG2, a human liver cell line, with measurements taken at 24 hours after chemical dosing in a 24-well plate.ATG_Ahr_CIS is one of 52 assay component(s) measured or calculated from the ATG_CIS assay. It is designed to make measurements of mRNA induction, a form of inducible reporter, as detected with fluorescence intensity signals by Reverse transcription polymerase chain reaction (RT-PCR) and Capillary electrophoresis technology.Data from the assay component ATG_Ahr_CIS was analyzed into 1 assay endpoint. This assay endpoint, ATG_Ahr_CIS, was analyzed with bidirectional fitting relative to DMSO as the negative control and baseline of activity. Using a type of inducible reporter, measures of mRNA for gain or loss-of-signal activity can be used to understand the reporter gene at the transcription factor-level as they relate to the gene AHR. Furthermore, this assay endpoint can be referred to as a primary readout, because this assay has produced multiple assay endpoints where this one serves a reporter gene function. To generalize the intended target to other relatable targets, this assay endpoint is annotated to the dna binding intended target family, where the subfamily is basic helix-loop-helix protein.
# Human liver HepG2 cells are transiently transfected with multiple reporter transcription units (MRTUs) in 6-well plates using FuGene 6 reagent (Roche; 3 ml FuGene/1 mg DNA). The MRTU constructs are regulated by a cis-regulating element (promoter). […] A major difference between the CIS and TRANS system is that in CIS activities of endogenous TFs are measured, whereas the TRANS assay evaluates changes in activities of exogenous, chimeric NR-Gal4 proteins. […] At the end of 24 hour incubation, total RNA was isolated using TriZol reagent (Invitrogen). The isolated RNA is then reverse-transcribed using oligo(dT) primer and Mo-MLV reverse transcriptase (Invitrogen) with DNAse I (Ambion) treatment for 30 min. The one-tenth of the produced cDNA was amplified by PCR using Taq DNA polymerase (Invitrogen) and two reporter sequence-specific primers. The PCR products were fluorescently labeled by primer extension with 6-arboxyfluorescein (6-FAM) 5'-labeled reporter sequence-specific primer (2 min at 95 C, 20 s at 68 C and 10 min at 72 C) and these products were digested with 5U of HpaI (New England Biolabs) for 2h at 37 C. […] The raw capillary electrophoresis data was processed using Attagraph software (Attagene).
# Sequence of Aryl hydrocarbon receptor (Homo sapiens) (P35869 whole entry, looked up): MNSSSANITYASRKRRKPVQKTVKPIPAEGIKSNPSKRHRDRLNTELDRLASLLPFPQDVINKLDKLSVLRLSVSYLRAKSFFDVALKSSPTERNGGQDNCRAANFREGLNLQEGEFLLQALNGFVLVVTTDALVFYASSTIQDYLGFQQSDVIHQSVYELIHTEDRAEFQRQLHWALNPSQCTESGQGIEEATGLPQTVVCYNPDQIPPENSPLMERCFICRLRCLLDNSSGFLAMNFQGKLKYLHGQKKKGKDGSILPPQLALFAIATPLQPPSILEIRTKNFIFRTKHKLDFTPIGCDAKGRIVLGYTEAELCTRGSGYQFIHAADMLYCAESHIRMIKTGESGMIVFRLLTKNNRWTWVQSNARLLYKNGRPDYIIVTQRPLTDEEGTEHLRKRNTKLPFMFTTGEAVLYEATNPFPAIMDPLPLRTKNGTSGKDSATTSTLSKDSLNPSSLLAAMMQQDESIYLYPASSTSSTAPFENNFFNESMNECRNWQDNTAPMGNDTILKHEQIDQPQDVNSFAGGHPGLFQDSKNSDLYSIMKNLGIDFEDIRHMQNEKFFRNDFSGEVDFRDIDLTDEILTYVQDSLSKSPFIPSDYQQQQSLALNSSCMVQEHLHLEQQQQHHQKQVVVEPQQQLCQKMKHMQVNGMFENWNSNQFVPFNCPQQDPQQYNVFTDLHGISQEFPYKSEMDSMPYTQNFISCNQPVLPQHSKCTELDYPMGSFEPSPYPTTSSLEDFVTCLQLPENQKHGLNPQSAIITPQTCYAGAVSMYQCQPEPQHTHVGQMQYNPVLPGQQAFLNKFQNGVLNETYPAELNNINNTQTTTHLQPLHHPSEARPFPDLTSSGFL
Compound,outcome,AC50
CC(=O)Oc1ccc(C(C)=O)cc1,inactive,–
CC(=O)OCC(C)OC(C)=O (stereo not given),inactive,–
CCCCCCCCC(=O)OCC,inactive,–
CCCOC(=O)CCCCC(=O)OCCC,inactive,–
O=C(c1ccc(O)cc1)c1ccc(O)cc1O,inactive,–
N#[N+]c1ccc2c(S(=O)(=O)[O-])cccc2c1O,inactive,–
CCCCCCOC(=O)C(C)CC (stereo not given),inactive,–
c1ccc(CNCc2ccccc2)cc1,inactive,–
C=C(C)[C@H]1CC=C(C)CC1,inactive,–
O=C1CCC(=O)N1Cl,inactive,–
C=CC(C)(CCC=C(C)C)OC(=O)C(C)C (stereo not given),inactive,–
CCOC(F)(F)C(F)(F)C(F)(F)C(F)(F)F,inactive,–
CCOC(=O)[C@H](C)O,inactive,–
O=C(O)c1cc2ccccc2nc1C(=O)O,–,41.1 µM (active)
CC1(C)O[C@@H]2C[C@H]3[C@@H]4C[C@H](F)C5=CC(=O)C=C[C@]5(C)[C@@]4(F)[C@@H](O)C[C@]3(C)[C@]2(C(=O)CO)O1,inactive,–
O=CC1CC1,–,0.119 µM (active)
COc1cc(NC(=O)CC(C)=O)c(OC)cc1Cl,–,40.1 µM (active)
CCCCC/C=C\C/C=C\CCCCCCCC(=O)OC,inactive,–
O=C(Nc1cccc(C(F)(F)F)c1)c1cc(Br)cc(Br)c1O,inactive,–
CC1=NN(c2cc(S(=O)(=O)O)ccc2Cl)C(=O)C1N=Nc1ccccc1 (stereo not given),–,0.541 µM (active)

Compound,outcome,AC50
O=P(O)(O)Oc1ccccc1,inactive,–
Cc1ccc([N+](=O)[O-])cc1S(=O)(=O)O,inactive,–
O=C1Nc2ccccc2C1(c1ccc(O)cc1)c1ccc(O)cc1,–,166 µM (active)
Cc1cc(O)c(Cl)c(C)c1Cl,inactive,–
O=C(Nc1ccccc1SSc1ccccc1NC(=O)c1ccccc1)c1ccccc1,–,2.79 µM (active)
O=[N+]([O-])c1ccc(CO)cc1,inactive,–
COCCCOCCCOC,inactive,–
c1ccc(CCCc2ccncc2)cc1,inactive,–
Cc1ccc2c(c1)C(=O)c1ccccc1C2=O,–,9.39 µM (active)
CC(C)c1ccc2cc(C(C)C)ccc2c1,–,135 µM (active)
OCCN(CCO)c1ccccc1,–,13.7 µM (active)
Cc1c(C)c([N+](=O)[O-])c(C(C)(C)C)c([N+](=O)[O-])c1C,inactive,–
C[C@]12CCC(=O)C=C1CC[C@@H]1[C@@H]2C(=O)C[C@@]2(C)[C@H]1CC[C@]2(O)C(=O)CO,inactive,–
CCC(C)C=O (stereo not given),inactive,–
CC/C=C\C/C=C\C/C=C\CCCCCCCC(=O)O,inactive,–
Nc1ccc2cc3ccccc3cc2c1,inactive,–
C=CC(=O)OCCOC(=O)C=C,inactive,–
C=CC(C)(CCC=C(C)C)OC(=O)CC(C)C (stereo not given),inactive,–
Cc1oncc1C(=O)Nc1ccc(C(F)(F)F)cc1,–,8.59 µM (active)
O=C1OC(=O)c2cc(Oc3ccc4c(c3)C(=O)OC4=O)ccc21,inactive,–
